Screening data from PubChem BioAssay.
Compounds with a hit are over-represented: about 20% of the library has one in this group of screens.
CHX counter: Cycloheximide Counterscreen for Small Molecule Inhibitors of Shiga Toxin | AID 2314, 2010 | max response, % | cell reporter, cycloheximide protein synthesis inhibition counterscreen | actives 12% (n = 300,000); in the data active means max response mostly above about 13%, no sharp cut-off; inactive means mostly below about 14%; further: read at 38.3 µM for the half of the compounds with a filed dose
HCMV antiviral: qHTS Assay for inhibitors of the human cytomegalovirus (HCMV) | HFF cells, HCMV-luciferase reporter, 72 h; hits give low values | activity change, negative = inhibition, % at 57.5 µM | actives 4.5% (n = 410,000) | AID 1259415, 2018; in the data active means activity change below about -60%; inconclusive means no clear call, values can overlap the other calls; inactive means above about -39%
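HFF cells seeded 16 h at 37C, treated with compounds, infected with luciferase-reporter HCMV at MOI 1 PFU/cell; luciferase read at 72 h post infection, normalized to buffer-only and Salinomycin controls.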
Shiga toxin inh: A qHTS for Small Molecule Inhibitors of Shiga Toxin; inhibition, % at 38.7 µM; AID 2315, 2010; Vero cells, Shiga toxin protein synthesis inhibition reporter; actives 9.2% (n = 290,000); in the data active means inhibition mostly above about 28%, no sharp cut-off; inactive means mostly below about 43%
Pf growth 48h: Primary qHTS for delayed death inhibitors of the malarial parasite plastid, 48 hour incubation | P. falciparum luciferase growth in erythrocytes, 48 h | Potency, µM (doses to about 28.7 µM), hits mostly inhibitors | actives 5.9% (n = 310,000) | AID 504832, 2011
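Parasite viability was followed by luminescence of a genomically integrated firefly luciferase. Cultures held 0.1% parasitemia at 2% hematocrit (final), incubated under 5% CO2 at 37 C.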
Pf growth 96h: Primary qHTS for delayed death inhibitors of the malarial parasite plastid, 96 hour incubation; actives 6.9% (n = 320,000); Potency, µM (series often up to 28.7 µM), most hits filed as inhibitors; P. falciparum luciferase reporter growth, 96 h
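Two parasite generations (96 h, 37 C, 5% CO2) of compound exposure in infected erythrocytes (0.05% parasitemia, 2% hematocrit). Luciferase-reporter P. falciparum; decreased luminescence indicates inhibited growth, aimed at apicoplast-acting delayed death.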
Large screens that a line does not name were inactive. Unless noted, the call rests on the fitted dose curve; in most records, active means well fitted inhibition curve with a large enough effect; inconclusive means small, poorly fitted or top-dose-only effect, or another doubt; inactive means no such curve, though single readings can be large or run the other way.

Cc1oc(-c2cccc(Cl)c2)nc1CSCC(=O)NCc1ccccc1Cl	none (no result: CHX counter, Shiga toxin inh, Pf growth 48h, Pf growth 96h)
OCCN1CCN(c2ncnc3c2ncn3[C@H]2CN(Cc3ccc4c(c3)OCO4)C[C@@H](CO)O2)CC1	none (no result: CHX counter, Shiga toxin inh, Pf growth 48h, Pf growth 96h)
CC/C(=N\N1CCCCCC1)c1c(O)n(-c2ccccc2C)c(=O)[nH]c1=O	HCMV antiviral inconclusive, Pf growth 48h inconclusive, Pf growth 96h 4.65µM
COc1ccc(/C(C)=N\Nc2nc(-c3ccc(Cl)cc3)cc(C(F)(F)F)n2)cc1OC	HCMV antiviral inconclusive, Pf growth 48h 10µM, Pf growth 96h inconclusive
COc1ccc(CN2CC(=O)N3[C@H]4c5ccc(OC)cc5OC[C@@H]4[C@H](c4ccccc4)[C@]3(C)C2=O)cc1	Pf growth 48h 4.7µM, Pf growth 96h inconclusive (no result: CHX counter, Shiga toxin inh)
O=C(c1cc(-c2ccccc2)n[nH]1)N1CCN(S(=O)(=O)c2ccccc2)CC1	Pf growth 48h 3.7µM, Pf growth 96h inconclusive
Fc1ccc(CNC(=S)Nc2ccc(Cl)cc2Cl)cc1	HCMV antiviral inconclusive, Pf growth 48h inconclusive
Cc1ccc(C(=O)N2CCN(S(=O)(=O)c3ccccc3[N+](=O)[O-])C2)cc1	CHX counter 37.1, Shiga toxin inh 92.2, Pf growth 96h inconclusive
Cc1ccc(C(=O)Nc2nnc(Cc3ccccc3)s2)cc1	none
COc1ccc(-c2nc3ccccc3n2OCC(=O)O)cc1	CHX counter 21
C=CCNC(=S)NNc1nc2sc3c(c2c(=O)[nH]1)CC(C)(C)OC3	none
Cc1ccc2sc(N3CCN(C(=O)CCS(=O)(=O)c4ccc(F)cc4)CC3)nc2c1C	none (no result: CHX counter, Shiga toxin inh, Pf growth 48h, Pf growth 96h)
CC(=O)NC(CC(=O)OCC(=O)Nc1ccc2c(c1)OCO2)c1ccccc1 (centres undefined)	none
CCN1CC(CN(C)Cc2nc(-c3cccs3)no2)CC1=O (centres undefined)	Pf growth 96h 11.7µM
CC(C)Oc1ccc(CNC(=S)N/N=C/c2ccc([N+](=O)[O-])cc2)cc1	Pf growth 48h inconclusive (no result: Pf growth 96h)
Cc1ccc(NC(=Nc2ccc(Br)cc2)N2CCOCC2)cc1C	HCMV antiviral inconclusive, Pf growth 48h inconclusive, Pf growth 96h inconclusive
COc1ccc(OC)c(CN2CCC(CO)(CCOc3ccccc3)CC2)c1	Pf growth 48h 13µM
Cc1ccc2nc(-c3ccc(NC(=O)COc4ccccc4C(C)(C)C)cc3)sc2c1	none (no result: CHX counter, Shiga toxin inh, Pf growth 48h, Pf growth 96h)
CC(c1ccon1)N(C)Cc1cn[nH]c1-c1ccc(-c2ccccc2)cc1 (centres undefined)	Shiga toxin inh 73
O=C(CN1C(=O)C2CCCCC2C1=O)OCC(=O)c1ccc(Cl)s1 (centres undefined)	none
c1ccc(-c2csc3ncnc(NCc4ccccn4)c23)cc1	HCMV antiviral -89, Pf growth 48h inconclusive, Pf growth 96h inconclusive
CCCN1CN(Cc2ccco2)c2nc3ccccc3n2C1	CHX counter 36.2
COc1cccc(C2=NOC(C(=O)Nc3cccc(C(C)=O)c3)C2)c1 (centres undefined)	none
Cc1ccc(C)c(C(=O)COC(=O)CN2C(=O)C3C4C=CC(C4)C3C2=O)c1 (centres undefined)	none
Cc1nc2ccccc2c(=O)n1Nc1cccc(Cl)c1	Pf growth 48h 2.94µM, Pf growth 96h 5.86µM
CCN(CC)c1cc(C)c2cc(NC(=O)/C=C/c3ccccc3Cl)ccc2n1	HCMV antiviral -107 (no result: CHX counter, Shiga toxin inh, Pf growth 48h, Pf growth 96h)
CCCCCC(=O)NCc1c(C(F)(F)F)nn(C)c1N1CCOCC1	HCMV antiviral inconclusive, Pf growth 96h inconclusive
O=C(Nc1ccncc1)Nc1cccc(Cl)c1	CHX counter 16, Pf growth 48h 1.5µM
O=C(Nc1ccc(Cl)cc1)C1CCC(CNS(=O)(=O)c2ccc(Br)s2)CC1 (centres undefined)	none (no result: CHX counter, Shiga toxin inh, Pf growth 48h, Pf growth 96h)
Cc1ccc(OCC(=O)N(Cc2ccco2)Cc2ccc(C)o2)cc1	none (no result: CHX counter, Shiga toxin inh, Pf growth 48h, Pf growth 96h)
CC(C)(C)NC(=O)C(c1ccncc1)N(C(=O)Cn1nnc(-c2ccc(F)cc2)n1)c1ccccc1F (centres undefined)	CHX counter 21, Pf growth 48h inconclusive
COc1ccc(-c2nc(CN3CCCCC3CCc3ccccn3)c(C)o2)cc1 (centres undefined)	Pf growth 48h inconclusive, Pf growth 96h inconclusive
O=C1CN(C(=O)CSc2nc3ccccc3n2CCc2ccccc2)c2ccccc2N1	HCMV antiviral -60, Pf growth 48h inconclusive, Pf growth 96h inconclusive
